MITF TRPM1 inh – inhibitors of MITF-driven TRPM1 promoter in melanoma cells | SK-MEL-5 TRPM1 promoter luciferase, 24 h | inhibition, % at 12.5 µM | 0.83% of 330,000 active | AID 488899;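 active = mean inhibition across replicates of 60% or more, whatever share of single replicates reaches that level; inconclusive = some that reach 60%, reason not given; inactive = mean inhibition across replicates below 60%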
HIF-2a block – HIF-2a inhibition; 786-0 RCC cells HIF-2a reporter, luciferase luminescence, overnight; inhibition, % at 18.8 µM; 0.72% of 360,000 active; AID 624352;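 active = inhibition of the luminescence signal of 40% or more relative to plate controls, in a single-dose primary screen at 18.75 µM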
EBV LMP1 NFkB – inhibitors of Epstein-Barr LMP1-induced NF-kappaB reporter; LMP1-induced NF-kappaB luciferase reporter cells, luminescence; inhibition, % at 12.5 µM; 0.69% of 350,000 active; in the data active = inhibition above about 41%; inconclusive = no clear call, values can overlap the other calls
PAX8 inh HTS – inhibitors of PAX8 transcriptional activity in RMG-I cells. RMG-I TPO-luciferase reporter, SteadyGlo, 24 h. 1.2% of 360,000 active. inhibition, % at 12.6 µM;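 active = mean replicate inhibition at least 60% with every replicate also reaching 60%; inconclusive = only one of the two criteria is met; inactive = mean below 60% and not all replicates reaching 60%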;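 also: luciferase light reporting Pax8 driven TPO promoter activity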
Shn3 inh set2 – reduces Shn3 3'UTR luciferase signal in osteoblasts; Clone20 osteoblast Shn3 3'UTR firefly luciferase, 24 h; inhibition, % at 12.5 µM; 0.52% of 360,000 active;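 active = mean inhibition of at least 75% with every replicate also reaching 75%; inconclusive = mean inhibition at least 75% but some replicate below; inactive = mean inhibition below 75%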
Peg3 promoter – reduces Peg3 promoter-driven luciferase expression in HeLa; HeLa PEG-Prom luciferase reporter, luminescence, overnight; inhibition, % at 20 µM; 1.7% of 360,000 active; AID 588405;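 active = inhibition of at least 50% at 20 µM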
A number is an active result; . = inactive; ? = inconclusive; / = no result given. Hits are enriched below; roughly 2.8% of the tested compounds scored in any of these assays.

SMILES	MITF TRPM1 inh	HIF-2a block	EBV LMP1 NFkB	PAX8 inh HTS	Shn3 inh set2	Peg3 promoter
Cc1noc(C)c1S(=O)(=O)Nc1ccc2c(c1)CC(=O)N([C@@H](C)CO)C[C@@H](C)[C@@H](CN(C)S(=O)(=O)c1c(C)noc1C)O2	/	/	/	.	/	/
Cc1ccc(OCC(=O)N/N=C/c2ccc([N+](=O)[O-])o2)cc1	64	.	.	/	.	.
C[C@@H]1CN([C@H](C)CO)C(=O)c2cc(NC(=O)Cc3ccccc3)ccc2O[C@@H](C)CCCCO[C@H]1CN(C)Cc1ccc(Cl)c(Cl)c1	/	/	/	97	/	/
COc1cc(/C=C2\SC(=O)NC2=O)ccc1Oc1ccc([N+](=O)[O-])cc1[N+](=O)[O-]	.	.	.	.	.	.
ClC1=C(Cl)C(Cl)=C(Cl)C1=C/C=C/c1ccccc1	92	.	70	.	90	107
CC(C)c1cn(CC[C@H]2CC[C@H](NC(=O)c3cccc(F)c3)[C@H](CO)O2)nn1	/	/	/	.	/	/
CN(C)C1=NC[C@H](Cc2ccccc2)N1CCCC1CCCC1	.	.	.	.	86	.
C=CCC[C@H](Cc1ccc(F)cc1)C(=O)OC[C@@H](Cc1c[nH]c2ccccc12)NC(=O)[C@@H](CC=C)CC(=O)N[C@@H](CO)Cc1ccccc1	.	.	.	78	.	.
CCOC(=O)c1c(C)n(C)c2ccc(O)c(CN3CCC(C)CC3)c12	.	.	.	/	.	.
COc1cccc(CNC(=O)C[C@H]2C=C[C@@H](NC(=O)C3CC3)[C@H](CO)O2)c1	/	/	/	.	/	/
Cc1ccccc1S(=O)(=O)N1CC[C@@H]2[C@H](CO)N(C)c3ccc(C#Cc4ccc(F)cc4)cc3[C@@H]21	/	/	/	.	/	/
CC(=O)N1c2ccc(Cl)cc2C2C=CCC2C1c1cccc2ccccc12 (centres undefined)	.	.	.	/	.	66
COc1cccc(S(=O)(=O)N(C)C[C@H]2Oc3ncc(C#CC(C)C)cc3C(=O)N([C@@H](C)CO)C[C@H]2C)c1	/	/	/	.	/	/
CCn1c(SCC(=O)N/N=C/c2ccc(OC)c(OC)c2)nc2ccccc21	.	.	.	/	.	.
O=C(/C=C/c1ccccc1)CCN1CCCCC1	.	.	.	.	.	105
Cc1ccc2oc(C(F)(F)C(F)F)cc(=O)c2c1	.	.	.	.	.	.
C[C@@H]1CN([C@@H](C)CO)C(=O)c2cc(NS(=O)(=O)c3ccccc3)ccc2O[C@H]1CN(C)S(=O)(=O)c1cn(C)cn1	/	/	/	.	/	/
COCC(=O)N1C[C@H](C)[C@H](OC)CN(C)C(=O)c2ccc(NS(C)(=O)=O)cc2OC[C@H]1C	/	/	/	.	/	/
COc1ccccc1/C=C1/SC(=S)N(CCC(=O)Nc2cccnc2)C1=O	.	.	.	.	.	.
COc1ccc(NC(=O)N(C)C[C@H]2OCCCC[C@H](C)Oc3ccc(NC(=O)NC4CCCCC4)cc3C(=O)N([C@H](C)CO)C[C@@H]2C)cc1	/	/	/	.	/	/
CC1=NOC(=O)/C1=C\c1ccc(-c2cc(Cl)ccc2Cl)o1	99	.	.	/	94	101
N#CC(C#N)=C(Nc1ccccc1)c1ccccc1	.	.	.	.	.	.
COCC#Cc1ccc([C@@H]2[C@@H](CO)N3CCCCN(S(=O)(=O)c4ccc(OC)cc4)C[C@@H]23)cc1	/	/	/	.	/	/
C[C@@H]1CN([C@@H](C)CO)C(=O)c2cc(NC(=O)CCN3CCOCC3)ccc2O[C@@H]1CN(C)S(=O)(=O)c1ccc(Cl)cc1	/	/	/	.	/	/
Nc1ccc(N=Nc2ccccc2O)c(N)c1	/	.	/	.	.	.
SMILES	MITF TRPM1 inh	HIF-2a block	EBV LMP1 NFkB	PAX8 inh HTS	Shn3 inh set2	Peg3 promoter
CNc1cccnc1C=NNC(N)=S	.	.	67	.	94	.
C=CC[C@@H](CC(=O)N(CCO)Cc1ccccc1)C(=O)N[C@H](COC(=O)[C@@H](CC=C)Cc1ccc(F)cc1)Cc1c[nH]c2ccccc12	.	.	.	.	.	55.0
COc1ccc2c(C(=O)CCl)c[nH]c2c1	75	.	.	.	.	.
C[C@@H]1CN([C@@H](C)CO)C(=O)Cc2cc(NC(=O)NC3CCCCC3)ccc2O[C@H]1CN(C)Cc1ccc(Oc2ccccc2)cc1	/	/	/	71.1	/	/
C[C@H]1CN([C@@H](C)CO)C(=O)c2cc(NS(=O)(=O)c3ccc(Cl)cc3)ccc2O[C@@H]1CN(C)C	/	/	/	.	/	/
Nc1ccc2c(c1)CC(=O)c1ccccc1S2	.	.	.	93	.	.
CCN1CCN(c2cc(N3CCN(C(=O)c4ccco4)CC3)c3c4c(onc24)-c2ccccc2C3=O)CC1	89	.	.	/	.	.
CCCCCCN(C(=O)CCCCCN1C(=O)NC(c2ccc(-c3ccccc3)cc2)C(C(=O)OCc2ccccc2)=C1C)C(C)C(=O)NCCCC (centres undefined)	/	/	/	74.9	/	/
Cc1cc(C)nc(N/N=C/c2cc(Br)ccc2O)n1	.	.	.	.	89	.
Cc1ccc(-n2c(=O)[nH]c3ncccc3c2=O)cc1	.	.	.	.	.	.
COCC(=O)Nc1ccc2c(c1)[C@@H]1C[C@H](CC(=O)N[C@H](C)c3ccccc3)O[C@H](CO)[C@@H]1O2	/	/	/	.	/	/
CCc1ccc(OCc2n[nH]c(=S)n2C(C)CCCC(C)C)cc1 (centres undefined)	.	.	.	.	.	111
C[C@@H]1CCCCO[C@H](CN(C)C(=O)NC2CCCCC2)[C@H](C)CN([C@@H](C)CO)C(=O)c2cc(NC(=O)NC3CCCCC3)ccc2O1	/	/	/	.	/	/
COc1cc2nc(Nc3ccc(C)c(Cl)c3)nc(N)c2cc1OC	70	.	.	.	.	114
CC(=O)N(C)C[C@@H]1Oc2cc(C#Cc3ccc(F)cc3)ccc2S(=O)(=O)N([C@H](C)CO)C[C@@H]1C	/	/	/	.	/	/
O=C(Cc1ccccn1)N1[C@H](CO)[C@@H]2c3ccccc3NC[C@@H]21	/	/	/	.	/	/
O=C(Nc1ccccc1Cc1ccccc1)c1ccccc1NS(=O)(=O)c1ccc(Cl)s1	.	.	.	71.1	.	.
CC(C)(C)/C(O)=C(/C#N)c1nc2ccccc2[nH]1	.	.	.	/	.	.
CC1CCCCC1NC(=O)CN1C(=O)CSc2cc(S(=O)(=O)N3CCCCCC3)ccc21 (centres undefined)	.	.	.	84.7	.	.
CCc1ccc(/C=C/C(=O)C2C(=O)c3ccccc3C2=O)cc1	.	.	51	/	.	.
C[C@@H](NC(=O)Cn1ccc(NC(=O)OCc2ccccc2)nc1=O)c1cccc2ccccc12	.	.	.	.	.	.
Cc1ccc2sc(N(CCCN(C)C)C(=O)c3ccc(S(=O)(=O)N4CCCCCC4)cc3)nc2c1C	.	.	.	.	.	.
COc1ccc(S(=O)(=O)Nc2ccc3c(c2)C(=O)N([C@H](C)CO)C[C@@H](C)[C@H](CN(C)C(=O)Nc2ccc(C(F)(F)F)cc2)OCCCC[C@H](C)O3)cc1	/	/	/	77	/	/
CC1=NOC(=O)/C1=C/c1ccc(-c2ccc(Cl)cc2)o1	99	.	.	/	?	102
C/C=C/c1ccc(C2[C@H]3CNC[C@@H]2N3S(=O)(=O)c2cccc(OC)c2)cc1 (some centres undefined)	/	/	/	.	/	/
COc1ccc(/C=C2\SC(=S)N(CCCC(=O)N3CCOCC3)C2=O)cc1	.	68.4	.	.	.	.
COc1ccc(NC(=O)COC(=O)Cc2c[nH]c3ccccc23)cc1OC	.	.	70	.	.	.
Cc1ccc(-c2ccc([C@H]3[C@@H](CO)N4CCCCN(C(=O)c5ccc(F)cc5)C[C@H]34)cc2)cc1	/	/	/	73.0	/	/
O=C(c1ccc(S(=O)(=O)N2CCCC2)cc1)N1CCCCCC1	.	.	.	.	.	.
COc1ccc2c(-c3cc4ccc(OCc5ccc(F)cc5)cc4oc3=O)cc(=O)oc2c1	.	.	.	.	.	76
